Our source for the Inhibition values is ChEMBL document CHEMBL4513147, “CO-ADD screening of Armstrong State University (GA, USA) compounds”.

Entries with a potency or affinity are not part of this list.

The test system of experiment [1] is Staphylococcus aureus. The following applies: Concentration 32 ug.mL-1; ASSAY_TEST Inhibition of Bacterial Growth; detection method Absorption (OD600); MEDIA CAMHB; plate type 384well; NBS; CORNING #3640; time 18 hr.
Experiment [2] has as its system Escherichia coli. The note with it: Concentration 32 ug.mL-1; ASSAY_TEST Inhibition of Bacterial Growth; detection method Absorption (OD600); MEDIA CAMHB; plate type 384well; NBS; CORNING #3640; time 18 hr.

The Inhibition is the relative decrease from the control value, in per cent. As for `COc1ccc2c(c1)CCC(=Cc1cncc(Br)c1)C2=O`, the Inhibition was 0.4% in experiment [1] and -0.04% in experiment [2].
In the case of `COc1ccc2c(c1)C(O)C(=Cc1cccnc1Cl)CC2` (configuration not stated), the figures for the Inhibition in experiment [1] and in experiment [2] were 5.45% and 4.12%, respectively.
For `COc1ccc2c(c1)C(=O)C(=Cc1cnccc1OC)CC2`, in that order: 16.33% and 1.39%.
As to `COc1ccc2c(c1)C(=O)C(=Cc1cccnc1)CC2`, the figures for the Inhibition in experiment [1] and in experiment [2] were 17.94% and 4.25%, respectively.
For `CC(C)(C)OC(=O)N1CC(=Cc2ccco2)C(=O)/C(=C/c2ccco2)C1`, in that order: 17.59% and 1.8%.
For `COc1ccc2c(c1)C(=O)C(=Cc1cncc(Br)c1)CC2`, in that order: 75.2% and 2%.
For `COc1cccc2c1CCC(=Cc1ccoc1)C2=O`, in that order: 21.03% and -0.51%.
Take `COc1cccc2c1CCC(=Cc1cccc(C=C3CCc4c(OC)cccc4C3=O)c1)C2=O`: the Inhibition in experiment [1] is on record as -26.12%; in experiment [2], -22.27%.
For the compound `COc1ccc2c(c1)C(=O)C(=Cc1ccoc1)CC2`, the Inhibition amounted to 24.21% in experiment [1] and 0.87% in experiment [2].
Turning to `COc1ccc2c(c1)CCC(=Cc1cccnc1)C2=O`, the results for the Inhibition in experiment [1] and in experiment [2] were 11.8% and 5.55%, respectively.
Take `COc1ccc2c(c1)CCC(=Cc1ccncc1)C2=O`: the Inhibition was found to be 16.04% in experiment [1] and 3.11% in experiment [2].
Regarding `COc1ccc2c(c1)CCC(=Cc1cnccc1OC)C2=O`, the Inhibition in experiment [1] is recorded as 0.49%; in experiment [2], -6.17%.
With `COc1ccc2c(c1)C(=O)C(=Cc1cccnc1Br)CC2`, the Inhibition in experiment [1] is 5.72%; in experiment [2], 0.26%.
As to `COc1ccc2c(c1)C(=O)C(=Cc1cccnc1OC)CC2`, the Inhibition in experiment [1] was determined as 16.7%; in experiment [2], 4.57%.
For `COc1ccc2c(c1)C(=O)C(=Cc1cccnc1Cl)CC2`, in that order: 6.88% and -2.48%.
Take `COc1ccc2c(c1)C(=O)C(=Cc1cccnc1Cl)CC2.Cl`: the values for the Inhibition in experiment [1] and in experiment [2] were 20.04% and 2.21%, respectively.
For `COc1ccc2c(c1)CCC(=Cc1cccnc1Br)C2=O`, in that order: 11.61% and -5.29%.
Take `COc1cc2c(cc1OC)C(=O)C(=Cc1ccco1)CC2`: the values for the Inhibition in experiment [1] and in experiment [2] were 23.29% and 6.96%, respectively.
For the compound `COc1cc2c(cc1OC)C(=O)C(=Cc1ccoc1)CC2`, the Inhibition is given as 22.02% in experiment [1] and 2.08% in experiment [2].
Consider `COc1cccc2c1CCC(=Cc1ccco1)C2=O`, for which the figures for the Inhibition in experiment [1] and in experiment [2] were 13.6% and 5.5%, respectively.
As for `COc1ccc2c(c1)C(=O)C(=Cc1cccc(C=C3CCc4ccc(OC)cc4C3=O)c1)CC2`, the Inhibition in experiment [1] is 5.74%; in experiment [2], 2.05%.
For `COc1ccc2c(c1)CCC(=Cc1cccnc1Cl)C2=O` the same measures were 1.26% and -0.89%.
As for `COc1ccc2c(c1)CCC(=Cc1ccco1)C2=O`, the Inhibition is given as 19.21% in experiment [1] and 7.9% in experiment [2].
For `COc1ccc2c(c1)C(=O)C(=Cc1ccco1)CC2`, in that order: 20.52% and 4.79%.
For `COc1ccc2c(c1)CCC(=Cc1ccccn1)C2=O`, in that order: 14.37% and 1.84%.
As for `Cc1ccc(C=C2CN(C(=O)OC(C)(C)C)C/C(=C\c3ccc(C)cc3C)C2=O)c(C)c1`, the Inhibition in experiment [1] is reported as 9.56%; in experiment [2], -6.82%.
For `COc1ccc(/C=C/C(=O)c2ccc(OCc3ccc(Br)cc3)cc2)cc1OC`, in that order: -11.78% and -9.61%.
For the compound `CC(C)(C)OC(=O)N1CC(=Cc2ccoc2)C(=O)/C(=C/c2ccoc2)C1`, the values for the Inhibition in experiment [1] and in experiment [2] were 3.94% and -5.28%, respectively.
Regarding `COc1ccc2c(c1)C(=O)C(=Cc1ccccn1)CC2`, the Inhibition is given as 11.08% in experiment [1] and 3.58% in experiment [2].
For `COc1ccc2c(c1)CCC(=Cc1ccc(OC)nc1)C2=O`, in that order: -4.04% and 1.52%.
Take `COc1ccc2c(c1)CCC(=Cc1ccoc1)C2=O`: the values for the Inhibition in experiment [1] and in experiment [2] were 24.71% and 8.45%, respectively.
